Assay outcomes from PubChem.
Most compounds without a hit are left out; they make up all but 12% or so of the library.
JMJD2A Tudor – inhibitors of human JMJD2A Tudor domain. AlphaScreen JMJD2A-Tudor / H3K4me3 peptide binding. Potency, µM (highest dose often 114 µM), inactives show at the highest dose activity change, negative = inhibition, usual class: inhibitors. actives 4.4% (n = 390,000). AID 504339; also: % is scaled to controls: 0 for no effect and ±100 for the full control effect; nearly all actives have a fitted effect of over 50% in size
G9a block – inhibitors of human histone lysine methyltransferase G9a; Q96KQ7; G9a H3K9 monomethylation, AlphaScreen, 2 h; Potency, µM (series often up to 102 µM), without a hit: top-dose activity, negative = inhibition, most hits filed as inhibitors; actives 8.8% (n = 350,000); AID 504332; also: % is scaled to controls: 0 for no effect and ±100 for the full control effect; nearly all actives have a fitted effect of over 75% in size
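Enzyme 20 nM + cpd, 15 min RT; add b-H3K9 pep 500 nM / SAM 20 uM; 2 h RT; anti-H3K9me1 Ab 0.5 ug/mL + SA donor / anti-rabbit acceptor beads 20 ug/mL each, 10 min; AlphaScreen read.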
Sfp PPTase inh – blocks B. subtilis Sfp PPTase activity; Biochemical Sfp PPTase activity, qHTS; Potency, µM, without a hit: largest response in the series, negative = inhibition, most hits filed as inhibitors; actives 3.5% (n = 310,000); AID 1490;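 also: the enzyme is Sfp with the accession as filed and its product quenches rhodamine fluorescence; 0% = enzyme reaction without inhibitor and -100% = no enzyme wells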
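Reaction rates are the 30-min fluorescence difference (ex 525, em 598 nm) in wells containing 15 nM Sfp, 5 uM rhodamine-CoA and 12.5 uM BHQ-2-YbbR at pH 7.6 with 10 mM MgCl2.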
L3MBTL1 block – L3MBTL1 (human) inhibition. AlphaScreen L3MBTL1–H3K9me1 peptide binding. actives 0.66% (n = 230,000). Q9Y468. Potency, µM (titrated, usually from 57.1 µM), without a hit: at the highest dose activity, negative = inhibition, usual class: inhibitors; also: % is scaled to controls: 0 for no effect and ±100 for the full control effect; nearly all actives have a fitted effect of over 60% in size
Target sequence (Q9Y468 whole entry, looked up): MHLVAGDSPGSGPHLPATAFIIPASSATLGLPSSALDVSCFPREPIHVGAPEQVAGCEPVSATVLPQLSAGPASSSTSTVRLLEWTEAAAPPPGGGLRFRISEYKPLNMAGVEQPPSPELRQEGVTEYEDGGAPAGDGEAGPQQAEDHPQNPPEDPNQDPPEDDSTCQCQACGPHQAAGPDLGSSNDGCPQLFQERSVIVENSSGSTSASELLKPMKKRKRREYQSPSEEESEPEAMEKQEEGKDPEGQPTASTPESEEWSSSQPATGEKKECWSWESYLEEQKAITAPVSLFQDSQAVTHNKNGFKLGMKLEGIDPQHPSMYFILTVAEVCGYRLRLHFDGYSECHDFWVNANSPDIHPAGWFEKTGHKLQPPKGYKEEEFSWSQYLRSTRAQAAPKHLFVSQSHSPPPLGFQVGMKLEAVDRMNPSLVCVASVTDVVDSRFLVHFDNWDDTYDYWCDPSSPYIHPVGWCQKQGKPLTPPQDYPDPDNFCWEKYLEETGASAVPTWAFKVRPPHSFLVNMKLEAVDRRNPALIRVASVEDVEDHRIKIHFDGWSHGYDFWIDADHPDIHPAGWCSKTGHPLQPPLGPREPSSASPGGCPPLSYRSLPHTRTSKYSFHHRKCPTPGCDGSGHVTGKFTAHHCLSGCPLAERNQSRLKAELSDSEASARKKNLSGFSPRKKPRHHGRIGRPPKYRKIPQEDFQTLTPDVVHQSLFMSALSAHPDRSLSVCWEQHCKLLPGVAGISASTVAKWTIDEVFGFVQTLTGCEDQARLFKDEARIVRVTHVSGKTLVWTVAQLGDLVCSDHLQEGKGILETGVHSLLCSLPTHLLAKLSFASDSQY
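L3MBTL1 (50 nM) pre-complexed 30 min with biotinylated H3(1-15)K9me1 peptide (75 nM), then compounds added for 30 min at room temperature; AlphaScreen streptavidin donor/nickel chelate acceptor beads (10 ug/mL final) read after 30 min dark incubation.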
BAZ2B inh – inhibitors of human BAZ2B bromodomain. AlphaScreen BAZ2B-H3K14Ac peptide displacement. Potency, µM (titrated, usually from 114 µM), for the others: top-dose activity change, negative = inhibition, actives largely listed as inhibitors. actives 4.4% (n = 360,000); also: % is scaled to controls: 0 for no effect and ±100 for the full control effect; nearly all actives have a fitted effect of over 60% in size
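Complex of BAZ2B and biotin-H3K14Ac (50 nM apiece) forms over 30 min at RT, then faces library compounds up to 110 uM for another 30 min; AlphaScreen beads added, 20 min dark incubation, luminescence read.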
HP1b binding inh – blocks HP1-beta chromodomain binding to methylated histone tails. P83916. AlphaScreen HP1-beta / biotin-H3K9me3 peptide binding. Potency, µM (highest dose often 114 µM), for inactives: at the highest dose activity change, negative = inhibition, most hits filed as inhibitors. actives 0.56% (n = 390,000). AID 540317; also: nearly all actives have a fitted effect of over 70% in size
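HP1-beta protein (50 nM final) preincubated 30 min at room temperature with biotinylated H3(1-18)K9me3 peptide (50 nM) in PBS pH 7.4, 0.01% Tween-20, then compound added for 30 min. AlphaScreen streptavidin donor/nickel chelate acceptor beads (10 ug/mL final), 30 min dark, luminescence read.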
* marks the source's active call; other numbers are inactive results; ! = not active in a repeat; [ ] = dose if it differs, or a comment. Calls follow the shape of the dose curve; as a rule, active = well fitted curve in the direction sought with a large enough effect; inconclusive = small, poorly fitted or top-dose-only effect, or another doubt; inactive = no such curve, though single readings can be large; an effect the other way counts as inactive or inconclusive. Potency is read from the fitted curve at half-maximal effect.

How did CCC(CC)c1nnc(NC(=O)C2CC(=O)N(C3CCCC3)C2)s1 (stereo not drawn) do in these assays?
JMJD2A Tudor: -4.1%; G9a block: 11.2µM*; Sfp PPTase inh: 50.1µM*; BAZ2B inh: 2.8%; HP1b binding inh: -12.9%

How did Cc1cccc(NCc2nnc(-c3ccccc3)o2)c1C do in these assays?
JMJD2A Tudor: 79.4µM*; G9a block: 4.6%; Sfp PPTase inh: 11.7%; L3MBTL1 block: -5.3%; BAZ2B inh: -6.7%; HP1b binding inh: -13.3%

What do the screens show for `CC(=O)c1cccc(NC(=S)N2CCN(S(=O)(=O)c3ccc(F)cc3)CC2)c1`?
JMJD2A Tudor: -2.6%; G9a block: 28.2µM*; Sfp PPTase inh: -19.7%; BAZ2B inh: -13.5%; HP1b binding inh: 14.2%[57 µM]

Results for N#CCCn1cc(C(=O)Nc2ccc(C(=O)O)cc2)c(-c2cccs2)n1 ?
JMJD2A Tudor: 15.8µM*; G9a block: 11.0%[59 µM]; Sfp PPTase inh: -4.3%; L3MBTL1 block: 15.4%; BAZ2B inh: -5.8%; HP1b binding inh: 18.0%

How did CC1CN(C(=O)c2ccc(C(=O)c3ccccc3)cc2)CC(C)O1 (stereo not drawn) do in these assays?
JMJD2A Tudor: -12.9%; G9a block: 0.0%[59 µM]; Sfp PPTase inh: 19.7%; L3MBTL1 block: 1.1%; BAZ2B inh: 4.4%; HP1b binding inh: 29.8%

What do the screens show for `O=C1c2ccccc2NC(c2cccc(F)c2)N1Cc1ccco1` (stereo not drawn)?
JMJD2A Tudor: -24.5%; G9a block: inconclusive; Sfp PPTase inh: -19.4%; L3MBTL1 block: 4.47µM*; BAZ2B inh: 56.2µM*; HP1b binding inh: 12.5%

What do the screens show for `CC(C)CN1C(=O)c2ccc(C(=O)Nc3ccccc3C(=O)O)cc2C1=O`?
JMJD2A Tudor: 22.4µM*; G9a block: inconclusive; Sfp PPTase inh: 13.1%; BAZ2B inh: 4.8%; HP1b binding inh: -3.7%

Results for COc1cc(CNC(=O)c2cnc3c(-c4cccc(C)c4)c(C)nn3c2C)cc(OC)c1OC ?
JMJD2A Tudor: -21.7%; G9a block: 4.1%[59 µM]; BAZ2B inh: -5.7%; HP1b binding inh: -18.6%

Results for CC(C)CC(=O)N1CCN(Cc2ccccc2[N+](=O)[O-])CC1 ?
JMJD2A Tudor: 1.26µM*; G9a block: 14.1µM*; Sfp PPTase inh: 56.2µM*; L3MBTL1 block: -4.7%; BAZ2B inh: 25.1µM*; HP1b binding inh: 31.6µM*

How did CCOC(=O)c1c(NC(=O)/C=C/c2ccc(C)o2)sc(C)c1C do in these assays?
JMJD2A Tudor: -12.2%; G9a block: 8.91µM*; Sfp PPTase inh: 35.5µM*; L3MBTL1 block: -0.6%; BAZ2B inh: -2.0%; HP1b binding inh: inconclusive

How did O=C1CC(c2cccc(O)c2)c2c(nc(SCc3ccccc3F)[nH]c2=O)N1 (stereo not drawn) do in these assays?
JMJD2A Tudor: -12.9%; G9a block: -12.6%[59 µM]; BAZ2B inh: inconclusive; HP1b binding inh: 20.4%

Results for Cc1cccc(N(CC(=O)O)CC(=O)O)c1 ?
JMJD2A Tudor: -35.5%; G9a block: 11.2µM*; Sfp PPTase inh: -23.9%; L3MBTL1 block: 6.6%; BAZ2B inh: -31.3%; HP1b binding inh: 1.2%

Results for CC(=O)N(O)C/C=C/c1cccc(Oc2ccccc2)c1 ?
Sfp PPTase inh: -2.5%

What do the screens show for `NC(=O)c1c(NC(=O)c2ccncc2)sc2c1CCCCCC2`?
JMJD2A Tudor: -18.5%; G9a block: -6.4%; Sfp PPTase inh: 1.0%; L3MBTL1 block: -5.9%; BAZ2B inh: -29.5%; HP1b binding inh: 29.0%

How did O=c1c(-c2ccc(Cl)cc2)c[nH]n1-c1ccccc1 do in these assays?
JMJD2A Tudor: -16.1%; G9a block: 10.8%[2.33 µM]; Sfp PPTase inh: -0.4%; BAZ2B inh: 7.8%; HP1b binding inh: 24.5%

How did Cc1ccc(NC(=O)c2cc(S(=O)(=O)N3CCCCC3)c[nH]2)cc1N(C)C do in these assays?
JMJD2A Tudor: -29.7%; G9a block: 4.6%[59 µM]; BAZ2B inh: 2.9%; HP1b binding inh: 20.5%

Results for Cc1nn(C(=O)CCCn2cc([N+](=O)[O-])cn2)c(C)c1Cl ?
JMJD2A Tudor: 20µM*; G9a block: -31.5%; Sfp PPTase inh: 6.4%; BAZ2B inh: 6.0%; HP1b binding inh: 2.2%

What do the screens show for `N#Cc1nc(COc2ccc(F)cc2)oc1NCCN1CCOCC1`?
JMJD2A Tudor: -22.3%; G9a block: 79.4µM*; Sfp PPTase inh: 11.4%; BAZ2B inh: inconclusive; HP1b binding inh: 25.7%

What do the screens show for `CCCCCCCCCCCCCCCC[N+](C)(C)CCN(Cc1ccc(OC)cc1)c1ncccn1`?
JMJD2A Tudor: inconclusive; G9a block: -32.9%[59 µM]; Sfp PPTase inh: 14.1µM*; L3MBTL1 block: 5.1%; BAZ2B inh: 9.3%; HP1b binding inh: -24.8%

How did COc1ccc(NC(=O)CSc2nnc(NC(=O)NC3CCCCC3)s2)cc1OC do in these assays?
JMJD2A Tudor: -6.2%; G9a block: -1.8%[59 µM]; BAZ2B inh: -1.6%; HP1b binding inh: 25.1%

Results for CCOC(=O)CNC(=O)CSc1nnc(-c2ccccc2)c(-c2ccccc2)n1 ?
JMJD2A Tudor: -8.1%; G9a block: 8.1%; Sfp PPTase inh: 11.7%; L3MBTL1 block: -5.3%; BAZ2B inh: -29.9%; HP1b binding inh: 24.4%

How did CC(C)(C)OC(=O)N1CCC(c2c(C(=O)N3CCN(c4ccccn4)CC3)cnn2-c2ccc(F)cc2F)CC1 do in these assays?
JMJD2A Tudor: -16.5%; G9a block: -8.8%[59 µM]; BAZ2B inh: 4.8%[57.1 µM]; HP1b binding inh: -9.5%

What do the screens show for `c1ccc2c(c1)ccc1ccccc12`?
JMJD2A Tudor: 50.3%; L3MBTL1 block: 4.7%; HP1b binding inh: 97.0%

What do the screens show for `COc1cc(OC)c(NC(=O)C2CCN(S(=O)(=O)c3ccc4c(c3)oc(=O)n4C)CC2)cc1Cl`?
JMJD2A Tudor: -14.9%; G9a block: 1.7%[59 µM]; BAZ2B inh: -15.3%; HP1b binding inh: 32.7%

What do the screens show for `Cc1ccc(OCCOCCN2CCCC2)c(Br)c1`?
JMJD2A Tudor: 28.2µM*; G9a block: 35.5µM*; Sfp PPTase inh: -10.2%; L3MBTL1 block: -0.1%; BAZ2B inh: 56.2µM*; HP1b binding inh: inconclusive

Results for O=C(c1c(O)c2ccc(Cl)cc2[nH]c1=O)C1CC1 ?
G9a block: -0.1%[59 µM]; Sfp PPTase inh: 44.7µM*!
